A word on the AC50: it is the concentration giving half of the maximal activity seen.

These results are taken from PubChem BioAssay (EPA / NIEHS).

Some structures have more than one record in an assay (separate samples or runs), and their calls can disagree. Calls of active or inactive are those of the source. How the source made its calls: active means hit-call score of the fitted dose curve at least 0.9, where 1 is the maximum; inactive means score below 0.9.

Read-out in the assay: CYP3A5 (gene 1577)
Nature of the assay: LTEA_HepaRG_CYP3A5: Life Technologies and Expression Analysis (LTEA) Assay for CYP3A5 using HepaRG (AID 2283493). To be noted: mRNA level, 48 h; actives raise or lower the signal. How it is done:
LTEA_HepaRG is a cell based, multiplexed-readout assay that uses HepaRG, a human liver cell line, with measurements taken at 48 hours after chemical dosing on a 96-well plate.LTEA_HepaRG_CYP3A5 is one of 102 assay component(s) measured in the LTEA HepaRG cell culture assay. It is a marker of NR mediated metabolism.Data from the assay component LTEA_HepaRG_CYP3A5 was analyzed into 1 endpoint. This assay endpoint, LTEA_HepaRG_CYP3A5, was analyzed with bidirectional fitting relative to DMSO as the negative control and baseline of activity. Using a type of inducible reporter, measures of mRNA induction for gain or loss-of-signal activity can be used to understand regulation of transcription factor activity. To generalize the intended target to other relatable targets, this assay endpoint is annotated to the cyp intended target family, where the subfamily is xenobiotic metabolism.
A total of 1060 chemcials from the ToxCast library were tested in eight-point concentration-response experiments. Cell culture and cytotoxicity assays were conducted at Thermo Fisher Scientific's Custom Services facility (Madison, WI). A single lot of human HepaRG cells (Thermo Fisher Scientific, Frederick, MD) was used for the cell culture experiments. 96-well format collagen type I coated plates of human HepaRG cells were prepared using established methods. Briefly, cryopreserved HepaRG cells were thawed, plated at a density of approximately 100,000 cells/well in HepaRG Thaw, Plate, and General Purpose media (HPRG770, Thermo Fisher Scientific), and incubated for 48 hours. 0.5% DMSO was selected as vehicle control to balance the requisite need of DMSO in HepaRG cultures to maintain differentiation (for example, baseline metabolism, proportions of hepatocytes vs. cholangiocytes), while enabling further hepatic receptor pathway activation (for example, PXR and CAR) in response to chemical exposure. 48 hours after plating, the culture medium was replaced with HepaRG Serum-Free Incudtion Media. Cells were exposed to each test chemical in duplicate and maintained in CO2 incubators for another 48 hours. Chemical plates were thawed to room temperature and 200x concentrations of treatment groups were prepared. 8-point conentration-reponse curves were made with the highest exposure at 100 uM, followed by half-log dilutions, all in 0.5% DMSO. Each test plate contained variouse controls, induction positive controls (1mM phenobarbital), cytotoxicity positive controls ([…] aflatoxin B1), vehicle controls (0.5% DMSO), and total lysis controls (0.5% DMSO). Cell morphology images were taken using an Essen IncuCyte FLR automated microscope, with six 96-well plates imaged in about 24 minutes. Images were captured and exported and JPEG files. Spent culture media was transfered to black-well plates for the LDH assay, and remaining media was sorted at -80 C for later use. Cells were treated with RLT buffer and frozen until shipped for gene expression analysis. Total RNA was isolated from the cell suspension in 75 uL of Buffer RLT (Qiagen, Germantown, MD 20874) by Quintiles/Expression Analysis (Durham, NC) using a custom isolation procedure. Total RNA from each plate well was transferred to a preamplification plate. Fluidigm's 96.96 Dynamic ArrayTM (Fluidigm, Amsterdam, the Netherlands) technology was used for gene expression analyses by quantitative reverse transcription polymerase chain reaction (qRT-PCR, performed by Quintiles/Expression Analysis, Durham, NC)89. Standard TaqManTM Assays (Applied Biosystems/ThermoFisher Scientific, Foster City, CA) were used to assess the expression of 93 genes selected based on their selectivity and sensitivity to important hepatic receptors known to be modulated by environmental chemicals; importance in human hepatocyte functionality; and hepatotoxicity. […]
Consider `CCOCN(C(=O)CCl)c1c(C)cccc1CC`, for which the outcome was inactive.

Turning to `CC(C)(C)C(O)C(Oc1ccc(Cl)cc1)n1cncn1` (stereo not given), the molecule was classed as inactive.

On to `COP(=O)(OC)OC=C(Cl)Cl`, for which the outcome was inactive.

As to `Oc1ccc(Cl)cc1Cc1ccccc1`, the call was inactive and the half-maximal activity concentration (AC50) is 50.5 µM (active).

For the molecule `O=C1c2ccccc2C(=O)N1SC(Cl)(Cl)Cl`, the outcome was inactive.

In the case of `CC(C)OC(=O)Nc1cccc(Cl)c1`, the molecule was classed as inactive.

For the molecule `Cc1[nH]c(=O)n(C(C)(C)C)c(=O)c1Cl`, the outcome was inactive.

Take `CCC(C)Nc1c([N+](=O)[O-])cc(C(C)(C)C)cc1[N+](=O)[O-]` (stereo not given): the call was inactive.

`O=C(Nc1ccccc1)Nc1cnns1`: the call was inactive.

Regarding `O=C(NC(=O)c1c(F)cccc1F)Nc1ccc(OC(F)(F)C(F)OC(F)(F)F)c(Cl)c1` (stereo not given), the result was inactive.

In the case of `O=S(=O)(O)C(F)(F)C(F)(F)C(F)(F)C(F)(F)C(F)(F)C(F)(F)C(F)(F)C(F)(F)F`, the call was inactive.

With `Oc1cc(Cl)ccc1Oc1ccc(Cl)cc1Cl`, the call was inactive and the AC50 was 51 µM (active).

For the molecule `O=C(O)CCCOc1ccc(Cl)cc1Cl`, the half-maximal activity concentration (AC50) was 36.5 µM (active).

With `COP(=S)(OC)Oc1ccc(SC)c(C)c1`, the molecule was called inactive.

Turning to `CC(C)N(C(=O)COc1nnc(C(F)(F)F)s1)c1ccc(F)cc1`, the molecule was called inactive.

For `CNC(=O)CSP(=S)(OC)OC`, the result was inactive.

`ClC1C(Cl)C(Cl)C(Cl)C(Cl)C1Cl` (stereo not given): the molecule was classed as inactive.

Consider `CCCN(CCC)c1c([N+](=O)[O-])cc(C(F)(F)F)cc1[N+](=O)[O-]`, for which the molecule was classed as inactive.

`CCC(C)(NC(=O)c1cc(Cl)c(C)c(Cl)c1)C(=O)CCl` (stereo not given): the concentration at half-maximal activity (AC50) was 89.6 µM (active).

Regarding `CC(C)(C)C(O)/C(=C\c1ccc(Cl)cc1Cl)n1cncn1` (stereo not given), the outcome was inactive.

As for `O=C(O)COc1ccc(Cl)cc1Cl`, the result was inactive.

For `CNC(=O)Oc1ccccc1OC(C)C`, the outcome was inactive.

Consider `CNC(=O)Oc1cccc(N=CN(C)C)c1`, for which the call was inactive.

As for `C[C@H]1[C@H](c2ccc(Cl)cc2)SC(=O)N1C(=O)NC1CCCCC1`, the outcome was inactive.

Take `CCOC1Oc2ccc(OS(C)(=O)=O)cc2C1(C)C` (stereo not given): the AC50 is 75.2 µM (active).

For `Clc1ccccc1-c1nnc(-c2ccccc2Cl)nn1`, the outcome was inactive.

`CC1(C)C(C=C(Cl)Cl)C1C(=O)OC(C#N)c1ccc(F)c(Oc2ccccc2)c1` (stereo not given): the outcome was inactive.

On to `O=C(O)C(F)(F)C(F)(F)C(F)(F)C(F)(F)C(F)(F)C(F)(F)C(F)(F)F`, for which the molecule was classed as inactive.

Turning to `CN1CSC(=S)N(C)C1`, the molecule was called inactive.

Turning to `N#Cc1c(Cl)c(Cl)c(Cl)c(C#N)c1Cl`, the molecule was called inactive.

For `O=[N+]([O-])c1c(Cl)c(Cl)c(Cl)c(Cl)c1Cl`, the outcome was inactive.

As for `CC1(c2ccc(Oc3ccccc3)cc2)OC(=O)N(Nc2ccccc2)C1=O` (stereo not given), the half-maximal activity concentration (AC50) is 90.2 µM (active).

With `OCCOc1ccccc1`, the molecule was called inactive.

As for `CNC(=O)/C=C(\C)OP(=O)(OC)OC`, the molecule was called inactive.

Take `O=S1OCC2C(CO1)C1(Cl)C(Cl)=C(Cl)C2(Cl)C1(Cl)Cl` (stereo not given): the call was inactive.

Take `CCc1ccc(C(=O)NN(C(=O)c2cc(C)cc(C)c2)C(C)(C)C)cc1`: the result was inactive.

On to `C#CCN1C(=O)COc2cc(F)c(N3C(=O)C4=C(CCCC4)C3=O)cc21`, for which the molecule was called inactive.

In the case of `CC[C@H](C)[C@H]1O[C@]2(C=C[C@@H]1C)C[C@@H]1C[C@@H](C/C=C(\C)[C@@H](O[C@H]3C[C@H](OC)[C@@H](O[C@H]4C[C@H](OC)[C@@H](O)[C@H](C)O4)[C@H](C)O3)[C@@H](C)/C=C/C=C3\CO[C@@H]4[C@H](O)C(C)=C[C@@H](C(=O)O1)[C@]34O)O2` (tested in a mixture with another compound), the AC50 is 6 µM (active).
